Compound activity (PubChem)
Neddylation inh – inhibitors of cullin neddylation, primary screen, biochemical, TR-FRET, uHTS, NAE and Ubc12. 360,000 tested, 0.58% active. calls only at 25 µM. NEDD8-conjugating enzyme Ubc12 (Homo sapiens) + NEDD8-activating enzyme E1 regulatory …. AID 651699, 2012; in the data active means inhibition above about 36%
UHRF1 binding – UHRF1 methylated DNA binding inhibitors, primary screen, counter-screen for MBD2 inhibitor project, biochemical, TR-FRET, human UHRF1, single concentration; E3 ubiquitin-protein ligase UHRF1 (Homo sapiens), Q96T88; UHRF1 binding to methylated oligo; inhibition, % at 4.4 µM; 370,000 tested, 0.75% active; AID 687016, 2013; in the data active means inhibition above about 21%;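 further: UHRF1 SRA domain binding a hemimethylated CpG hairpin DNA probe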
MBD2 DNA inh – inhibitors of MBD2 binding to methylated DNA, primary screen, biochemical, TR-FRET, DNA-binding domain, human. Methyl-CpG-binding domain protein 2 (Homo sapiens), Q9UBB5. MBD2 binding to methylated oligonucleotide. 370,000 tested, 0.31% active. inhibition, % at 4.4 µM. AID 686964, 2013; in the data active means inhibition above about 13%
Target sequence (Q9UBB5 whole entry, looked up, the tested form may be a part): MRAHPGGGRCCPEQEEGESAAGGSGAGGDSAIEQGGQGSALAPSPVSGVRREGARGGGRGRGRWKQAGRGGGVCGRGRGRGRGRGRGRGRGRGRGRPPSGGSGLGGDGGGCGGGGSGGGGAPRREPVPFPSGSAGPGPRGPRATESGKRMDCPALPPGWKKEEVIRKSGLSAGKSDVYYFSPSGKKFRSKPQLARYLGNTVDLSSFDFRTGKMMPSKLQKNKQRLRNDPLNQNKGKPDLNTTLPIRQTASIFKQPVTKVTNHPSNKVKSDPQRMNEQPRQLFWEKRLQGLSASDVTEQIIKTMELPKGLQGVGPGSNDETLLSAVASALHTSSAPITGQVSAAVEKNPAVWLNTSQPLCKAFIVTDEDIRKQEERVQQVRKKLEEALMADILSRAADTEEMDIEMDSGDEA
Rin1-Abl PPI inh – inhibitors of Rin1-Abl protein binding, primary screen, biochemical, TR-FRET; 360,000 tested, 0.4% active; inhibition, % at 7.35 µM; Tyrosine-protein kinase ABL1 (Homo sapiens) + Ras and Rab interactor 1 (Homo sapiens), …; AID 588664, 2011; in the data active means inhibition above about 5%, passing the limit was not always enough
LEDGF integ inh – blockers of LEDGF/p75-dependent integrase strand transfer – biochemical, TR-FRET, high throughput, primary screen. HIV-1 integrase (with human LEDGF/p75). TR-FRET IN-LEDGF/p75 DNA integration, Eu/Cy5. inhibition, % at 3.7 µM. 370,000 tested, 0.64% active;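 active means inhibition above the screen-wide mean plus 3 SD, cut at about 13% in these data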;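 further: signal is the Cy5 over europium emission ratio at 671 and 618 nm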
proKLK7 act – proKLK7 zymogen activators, primary screen, biochemical, fluorescence intensity; activation, % at 7 µM; purified proKLK7, EDANS-DABCYL substrate fluorescence; 100% is mature enzyme control, 0% vehicle; 370,000 tested, 0.9% active; AID 652039, 2013;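 active means activation above the mean of all tested compounds plus 3 SD, computed per campaign excluding outliers beyond control limits, cut at about 13% in these data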
Target sequence (P49862 whole entry, looked up): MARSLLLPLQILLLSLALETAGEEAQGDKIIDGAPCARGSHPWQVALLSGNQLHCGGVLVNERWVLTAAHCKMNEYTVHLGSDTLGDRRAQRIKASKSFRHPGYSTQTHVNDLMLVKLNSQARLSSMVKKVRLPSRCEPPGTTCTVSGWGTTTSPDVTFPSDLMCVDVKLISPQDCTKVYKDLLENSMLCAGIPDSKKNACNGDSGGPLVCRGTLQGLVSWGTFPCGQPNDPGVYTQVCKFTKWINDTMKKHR
Rin1-Abl confirm – Rin1-Abl binding inhibitor retest, confirmation, biochemical, TR-FRET. shares compounds with Rin1-Abl PPI inh. purified proteins. inhibition, % at 7.35 µM. 1,300 tested, 49% active. AID 602124, 2011; in the data active means inhibition above about 6.5%
GFP quench-1 – GFP fluorescence inhibitors and quenchers, artefact control for Rin1-Abl interaction inhibitor project, biochemical. shares compounds with Rin1-Abl PPI inh. inhibitors/quenchers counterscreen. inhibition, % at 6.75 µM. 1,300 tested, 8.5% active. AID 602125, 2011; in the data active means inhibition above about 6.5%;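 further: ABL1-eGFP fusion protein alone without its partner RIN1-SBP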
GFP quench DR – GFP fluorescence inhibitors and quenchers, dose response, artefact control for Rin1-Abl interaction inhibitor project, biochemical. shares compounds with Rin1-Abl PPI inh. GFP fluorescence interference/quenching counterscreen. IC50, µM. 230 tested, under 10 active. AID 602182, 2012;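 further: ABL1-eGFP fusion protein alone without its RIN1 binding partner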
GFP quench-2 – GFP fluorescence inhibitors and quenchers, late-stage follow-up, artefact control for Rin1-Abl interaction inhibitor project, biochemical, dose response; IC50, µM; shares compounds with Rin1-Abl PPI inh; AID 602397, 2012; GFP fluorescence quenching counterscreen; 25 tested, under 10 active
Large screens that a line does not name were inactive (follow-up assays come after a bar, where shown). Compounds with a hit are over-represented: about 3.1% of the library has one in this group of screens. Unless noted, how the calls were made is not given here.

COc1ccc(C(=O)Nc2ccccc2C(=O)Nc2ccccc2C(=O)O)cc1	Rin1-Abl PPI inh 5.6 | Rin1-Abl confirm inactive | GFP quench-1 inactive
O=C(Nc1cccc2ccccc12)N(CCO)C1CCS(=O)(=O)C1 (stereo not drawn)	none
CCCCCCCCN1C(=O)[C@@H](CC(=O)NCc2ccc(OC)c(OC)c2)C[C@@]2(C(=O)OC)C1=C[C@H](C(C)(C)C)O[C@@H]2C	none (no result: Neddylation inh, Rin1-Abl PPI inh)
COc1ccccc1OCc1ccc(C(=O)N2CCN(C(=O)c3ccco3)CC2)cc1	Rin1-Abl PPI inh 10 | Rin1-Abl confirm 21 | GFP quench-1 inactive | GFP quench DR inactive
COc1ccc(CCNC(=O)c2ccc(NC3=NC4CS(=O)(=O)CC4S3)cc2)cc1OC (stereo not drawn)	Rin1-Abl PPI inh 18 | Rin1-Abl confirm 22 | GFP quench-1 inactive | GFP quench DR inactive
Cc1cccn2c(=O)c3cc(C(=O)NC4CCCCC4)c(=N)n(CCN4CCOCC4)c3nc12	none (not shown: Neddylation inh)
CN1C(=S)SC(/[N+]([O-])=C\c2ccco2)C1(C)C (stereo not drawn)	none
O=C(CN1C(=O)CCSc2ccc(S(=O)(=O)N3CCOCC3)cc21)Nc1cccc(F)c1	Rin1-Abl PPI inh 16 | Rin1-Abl confirm 15 | GFP quench-1 inactive
O=C1OC(NCc2cccnc2)(c2ccc(Cl)cc2)c2ccccc21 (stereo not drawn)	Rin1-Abl PPI inh 12 | Rin1-Abl confirm 7.4 | GFP quench-1 inactive
COCC(=O)N(C)[C@H]1C[C@H]2c3[nH]c4c(-c5ccccc5)cccc4c3CCN2C(=O)[C@H]1[C@H](C)O	none (no result: Neddylation inh, Rin1-Abl PPI inh)
CC1(C(=O)NCc2ccco2)CCN1C(=O)C1(c2ccccc2)CC1 (stereo not drawn)	none
COc1cc(S(=O)(=O)Nc2ccccc2)ccc1NC=O	Rin1-Abl PPI inh 5.4 | Rin1-Abl confirm inactive | GFP quench-1 inactive
C[C@@H]1CN([C@@H](C)CO)C(=O)CCCn2nncc2CO[C@@H]1CN(C)S(=O)(=O)c1cccc(F)c1	Rin1-Abl PPI inh 14 | Rin1-Abl confirm inactive | GFP quench-1 inactive
COc1cccc(NS(=O)(=O)c2ccc3c(c2)C2C=CCC2C(c2ccc(C(=O)O)cc2)N3)c1 (stereo not drawn)	Rin1-Abl PPI inh 12, LEDGF integ inh 44 | Rin1-Abl confirm inactive | GFP quench-1 7.1
Cc1ccc(-n2c(Cc3cccn3C)nnc2SCC(=O)NCc2ccc3c(c2)OCO3)cc1	none
CN(CC(=O)Nc1cc(S(=O)(=O)N2CCOCC2)ccc1Cl)C1CCS(=O)(=O)C1 (stereo not drawn)	Rin1-Abl PPI inh 9.4 | Rin1-Abl confirm inactive | GFP quench-1 inactive
CC(=O)c1ccc(-c2cnc3c(NC=O)cc(-c4ccc(S(C)(=O)=O)cc4)cn23)cc1	none
O=C(NNC(=O)c1cc(O)c(O)c(O)c1)NC1CCCCC1	Rin1-Abl PPI inh 22 | Rin1-Abl confirm 22 | GFP quench-1 14
Cc1cc(C)cc(NC(=O)OC2CC3CC2[C@H]2CCCCN2[C@H]3Cc2ccccc2)c1 (stereo partly drawn)	none (no result: Neddylation inh, Rin1-Abl PPI inh)
CCOC(=O)c1c(C)n(C)c2ccc(OC(=O)c3ccco3)cc12	none
Cc1cccc(C(=O)N2CCCC(CCC(=O)N3CCN(c4ccccn4)CC3)C2)c1C (stereo not drawn)	Rin1-Abl PPI inh 12 | Rin1-Abl confirm inactive | GFP quench-1 inactive
NC(=O)c1cccc(-c2ccnc3c2CC(C(=O)Nc2ccccc2)O3)c1 (stereo not drawn)	Rin1-Abl PPI inh 12 | Rin1-Abl confirm 8.6 | GFP quench-1 inactive
CCCN(CCC)S(=O)(=O)c1ccc(C(=O)NCc2ccc3c(c2)OCO3)cc1	Rin1-Abl PPI inh 6.3 | Rin1-Abl confirm inactive | GFP quench-1 inactive
Cc1ccc(N=Cc2ccc(N(C)C)cc2)cc1	none
CC1CCCC(C)N1CC(O)COCc1ccccc1F (stereo not drawn)	none
Cc1cc(C)c(C)c(S(=O)(=O)N2CCN(c3ccc(O)cc3)CC2)c1C	none
Cn1c(=O)c2c(nc(N3CCC(C(N)=O)CC3)n2CCSc2nc3ccccc3s2)n(C)c1=O	Rin1-Abl PPI inh 9.7 | Rin1-Abl confirm 7.0 | GFP quench-1 inactive
COc1ccc(CC(N)c2csc(NC(=O)NCCc3ccccc3)n2)cc1 (stereo not drawn)	Rin1-Abl PPI inh 10 | Rin1-Abl confirm 6.8 | GFP quench-1 inactive
CCCCCCCCN1C(=O)[C@@H](CC(=O)NCCCN2CCCC2=O)C[C@@]2(C(=O)OC)C1=C[C@H](COCc1ccccc1)O[C@@H]2C	none (no result: Neddylation inh, Rin1-Abl PPI inh)
O=C(c1ccccc1)N(CCN1CCOCC1)C1(C(=O)Nc2ccccc2)CCCCC1	Rin1-Abl PPI inh 8.5 | Rin1-Abl confirm inactive | GFP quench-1 inactive
O=c1[nH]c(Nc2ccccc2)cc2ccccc12	Rin1-Abl PPI inh 5.6, LEDGF integ inh 37 | Rin1-Abl confirm inactive | GFP quench-1 inactive
CN1OC[C@@H]2CN(C(=O)c3ccc(C#N)cc3)[C@H](c3cccc(Br)c3)C[C@@H]21	none (no result: Neddylation inh, Rin1-Abl PPI inh)
CC(=O)c1c(C)[nH]c(C(=O)Nc2ccccc2N2CCOCC2)c1C	Rin1-Abl PPI inh 4.7 | Rin1-Abl confirm inactive | GFP quench-1 inactive
O=C(Nc1ncc2c(n1)CC(c1ccccc1)CC2=O)c1ccco1 (stereo not drawn)	none
COc1ccccc1NC(=O)C/C(C)=N/NC(=O)COc1c(Br)cc(Br)cc1OC	none
Cn1c(=O)c(Cc2ccccc2)c(O)c2ccccc21	none
COC(=O)CCC(=O)c1oc2ccc(Br)cc2c1N	none
Cn1c(=O)c2c(nc(-n3ccnc3)n2Cc2ccc(Cl)cc2Cl)n(C)c1=O	Rin1-Abl PPI inh 72 | Rin1-Abl confirm 68 | GFP quench-1 inactive | GFP quench DR inactive | GFP quench-2 inactive
CN(CC(=O)Nc1cccc(C#N)c1)Cc1ccc(Cl)cc1	none
COC(=O)c1ccc(CSc2nnc(-c3c[nH]c4ccccc34)n2C)o1	Rin1-Abl PPI inh 26 | Rin1-Abl confirm 32 | GFP quench-1 inactive | GFP quench DR inactive
O=C(Cc1ccccc1)c1nnc(-c2ccccc2)o1	none
